Our source for the inhibition values is ChEMBL document CHEMBL1961873, “Compounds: GSK PKIS; Assays: Nanosyn kinase panel” (2012).

In test [1] the target is Dual specificity protein kinase CLK3 (Homo sapiens) (UniProt P49761). The conditions noted are these: at 1 µM.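 Also: each value is the mean inhibition of CLK3.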
In test [2] the target is Dual specificity tyrosine-phosphorylation-regulated kinase 1A (Homo sapiens) (UniProt Q13627). As to conditions: at 0.1 µM.
For test [3] the target is unchanged. As to conditions: at 1 µM.
Test [4] deals with Dual specificity tyrosine-phosphorylation-regulated kinase 1B (Homo sapiens) (UniProt Q9Y463). The conditions noted are these: at 0.1 µM.
Test [5] has the same target. The conditions noted are these: at 1 µM.
The target in test [6] is T1, Dual specificity tyrosine-phosphorylation-regulated kinase 2 (Homo sapiens) (UniProt Q92630).
T1 sequence (whole entry): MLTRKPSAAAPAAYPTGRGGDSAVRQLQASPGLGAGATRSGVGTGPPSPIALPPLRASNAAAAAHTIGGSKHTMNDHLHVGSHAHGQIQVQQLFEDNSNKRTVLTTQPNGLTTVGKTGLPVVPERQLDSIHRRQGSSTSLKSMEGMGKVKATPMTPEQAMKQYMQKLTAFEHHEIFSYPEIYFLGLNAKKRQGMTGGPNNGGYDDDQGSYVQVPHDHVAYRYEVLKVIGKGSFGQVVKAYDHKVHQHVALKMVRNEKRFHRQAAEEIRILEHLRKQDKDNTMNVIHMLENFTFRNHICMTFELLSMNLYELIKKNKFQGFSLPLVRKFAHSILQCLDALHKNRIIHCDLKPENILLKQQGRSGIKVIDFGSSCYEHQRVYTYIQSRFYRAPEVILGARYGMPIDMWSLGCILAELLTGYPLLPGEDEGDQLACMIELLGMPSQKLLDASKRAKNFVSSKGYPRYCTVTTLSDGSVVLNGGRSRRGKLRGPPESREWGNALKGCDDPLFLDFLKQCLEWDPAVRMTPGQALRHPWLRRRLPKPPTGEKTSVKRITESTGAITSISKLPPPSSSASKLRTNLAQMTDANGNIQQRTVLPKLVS
As to conditions: at 0.1 µM.

Test [7] has as its target T1, Dual specificity tyrosine-phosphorylation-regulated kinase 2 (Homo sapiens). The conditions noted are these: at 1 µM.
In test [8] the target is Glycogen synthase kinase-3 alpha (Homo sapiens) (UniProt P49840). As to conditions: at 0.1 µM.
The target is the same in test [9]. As to conditions: at 1 µM.
In test [10] the target is Glycogen synthase kinase-3 beta (Homo sapiens) (UniProt P49841). The conditions noted are these: at 0.1 µM.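 Also: values are mean percent inhibition of GSK3B activity, from the GSK Published Kinase Inhibitor Set (PKIS) screening dataset.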

“And” between values parts separate entries of the source, which are not always exact repeats. Equal values may be shown once.

Sequence of Glycogen synthase kinase-3 beta (Homo sapiens) (P49841 whole entry, looked up): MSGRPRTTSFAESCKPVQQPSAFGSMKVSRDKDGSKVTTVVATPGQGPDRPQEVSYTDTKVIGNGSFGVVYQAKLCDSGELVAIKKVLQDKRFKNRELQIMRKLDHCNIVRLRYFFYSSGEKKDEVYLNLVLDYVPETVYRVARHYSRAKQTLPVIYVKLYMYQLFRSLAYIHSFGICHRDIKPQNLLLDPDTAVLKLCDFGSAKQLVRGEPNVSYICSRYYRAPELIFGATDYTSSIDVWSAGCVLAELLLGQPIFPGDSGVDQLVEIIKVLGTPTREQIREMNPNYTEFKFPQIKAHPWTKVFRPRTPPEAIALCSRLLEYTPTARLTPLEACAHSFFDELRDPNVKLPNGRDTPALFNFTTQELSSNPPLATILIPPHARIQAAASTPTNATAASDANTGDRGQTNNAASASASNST
Sequence of Dual specificity tyrosine-phosphorylation-regulated kinase 1B (Homo sapiens) (Q9Y463 whole entry, looked up): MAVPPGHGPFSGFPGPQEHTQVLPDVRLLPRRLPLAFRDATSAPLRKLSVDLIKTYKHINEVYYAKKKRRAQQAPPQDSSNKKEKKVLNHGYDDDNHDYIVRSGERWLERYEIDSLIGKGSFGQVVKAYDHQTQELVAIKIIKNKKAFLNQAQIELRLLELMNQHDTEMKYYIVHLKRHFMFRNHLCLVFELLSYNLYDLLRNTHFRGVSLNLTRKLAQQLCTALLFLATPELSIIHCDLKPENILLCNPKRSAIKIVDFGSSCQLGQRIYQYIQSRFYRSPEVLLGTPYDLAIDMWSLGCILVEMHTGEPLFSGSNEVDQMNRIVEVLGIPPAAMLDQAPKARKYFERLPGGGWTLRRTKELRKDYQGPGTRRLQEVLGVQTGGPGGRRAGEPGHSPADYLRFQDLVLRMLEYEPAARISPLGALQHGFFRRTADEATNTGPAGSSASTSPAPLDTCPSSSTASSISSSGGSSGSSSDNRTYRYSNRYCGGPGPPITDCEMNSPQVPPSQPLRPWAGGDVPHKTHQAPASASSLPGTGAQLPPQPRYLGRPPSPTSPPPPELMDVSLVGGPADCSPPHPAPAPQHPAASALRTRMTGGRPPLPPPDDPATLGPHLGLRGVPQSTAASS
Sequence of Dual specificity protein kinase CLK3 (Homo sapiens) (P49761 whole entry, looked up): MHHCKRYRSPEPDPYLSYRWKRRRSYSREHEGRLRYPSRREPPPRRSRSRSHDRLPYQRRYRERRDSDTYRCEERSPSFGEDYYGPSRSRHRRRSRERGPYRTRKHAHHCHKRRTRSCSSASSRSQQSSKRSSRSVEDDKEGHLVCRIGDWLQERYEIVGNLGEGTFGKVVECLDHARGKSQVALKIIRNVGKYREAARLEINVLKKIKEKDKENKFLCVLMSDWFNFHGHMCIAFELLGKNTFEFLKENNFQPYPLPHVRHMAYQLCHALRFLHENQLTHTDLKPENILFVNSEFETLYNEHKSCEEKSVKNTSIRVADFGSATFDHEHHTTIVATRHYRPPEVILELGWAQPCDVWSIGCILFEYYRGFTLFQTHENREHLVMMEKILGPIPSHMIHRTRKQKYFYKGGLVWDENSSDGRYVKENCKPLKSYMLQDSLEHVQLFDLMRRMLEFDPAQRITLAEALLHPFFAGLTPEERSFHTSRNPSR
Sequence of Glycogen synthase kinase-3 alpha (Homo sapiens) (P49840 2-483 limits assumed): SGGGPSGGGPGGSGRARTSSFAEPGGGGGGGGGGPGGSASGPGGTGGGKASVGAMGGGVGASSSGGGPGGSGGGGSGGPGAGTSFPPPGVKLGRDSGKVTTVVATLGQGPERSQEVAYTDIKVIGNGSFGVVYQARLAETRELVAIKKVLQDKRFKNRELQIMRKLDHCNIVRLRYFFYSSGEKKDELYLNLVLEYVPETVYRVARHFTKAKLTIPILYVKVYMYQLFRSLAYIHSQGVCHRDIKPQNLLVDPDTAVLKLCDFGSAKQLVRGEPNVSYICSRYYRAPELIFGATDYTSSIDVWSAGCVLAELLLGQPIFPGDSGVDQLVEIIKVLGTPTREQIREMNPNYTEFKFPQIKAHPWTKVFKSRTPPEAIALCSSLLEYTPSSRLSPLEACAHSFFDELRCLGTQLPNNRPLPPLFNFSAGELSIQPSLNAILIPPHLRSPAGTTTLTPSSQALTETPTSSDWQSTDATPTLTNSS

What is called inhibition is the relative decrease from the control value, in per cent. For the compound `COc1cccc(-n2ncc3c(N/N=C/c4ccc(C(=O)NCCN(C)C)cc4)ncnc32)c1`, the inhibition in test [1] was found to be 31.7%; in test [2] it was 38.1%; in test [3], 71.6%; in test [4], 17.8%; in [5] it was 57.1%; in test [6], 20.9%. Moreover, the inhibition in test [7] turned out to be 66.3%; in [8], 71.9%; in test [9], 82.7%; in test [10], 66.3%.

Consider `O=C(Nc1n[nH]c2nnc(-c3cccnc3)cc12)C1CC1`, for which the inhibition in test [1] came to 1.3%; in test [2] it was 73.8%; in test [3] it was 93.2%; in [4], 69.1%; in test [5], 81%; in [6], 20.6%. Besides, the inhibition in test [7] was found to be 75%; in test [8], 80.5%; in test [9], 82.4%; in test [10], 80%.

As to `COc1cc(Nc2ncc(-c3ccccc3)o2)cc(OC)c1`, the inhibition in test [1] was 1.09%; in test [2] it was 3.59%; in test [3] it was 6.1%; in test [4], -8.51%; in [5], 0.86%; in test [6], 2.09%. Also, the inhibition turned out to be 1.69% in [7], 3.75% in [8], 14.6% in test [9] and 2.47% in [10].

Regarding `COc1c(C(N)=O)cc(-c2ccc(Cl)cc2)cc1-c1ccc(S(N)(=O)=O)cc1`, the inhibition was 0.31% in test [1]; 3.11% in [2]; 4.97% in test [3]; -0.92% in [4]; -0.01% in test [5]; 3.75% in test [6]. In addition, the inhibition in [7] came out at 8.4%; in test [8], 1.76%; in test [9], 2.57%; in test [10], 0.69%.

`CN(C)CCNC(=O)Nc1ccc(N(C)c2ccnc(Nc3ccc(CS(C)(=O)=O)cc3)n2)cc1`: the inhibition in test [1] turned out to be 2.89%; in test [2], 2.86%; in [3], 5.24%; in [4] it was 1.37%; in [5] it was 1.57%; in test [6], 2.66%. For the same compound, the inhibition in test [7] stood at 4.33%; in [8], 1.56%; in test [9], 4.32%; in test [10], 0.61%.

As to `CN1CCN(Cc2ccc(-c3cc4ncnc(Nc5ccc(OCc6cccc(F)c6)c(Cl)c5)c4s3)o2)CC1`, the inhibition in test [1] was 0.78% and 2.08%; in [2] it was 2.29% and 3.65%; in test [3], 3.25% and 6.67%; in [4], -1.48% and 1.67%; in [5] it was -0.65% and 3.95%; in test [6], 2.17% and 3.19%. Moreover, the inhibition in [7] is 1.22% and 4.53%; in test [8], 4.34% and 12.6%; in test [9], 3.93% and 13.7%; in [10], 2.82% and 10.6%.

As for `COc1cc(N2CCN(C(C)C)CC2)ccc1Nc1nc(Nc2cccc(F)c2C(=O)O)c2cc[nH]c2n1`, the inhibition was determined as 7.82% in [1]; 5.55% in test [2]; 23% in [3]; 5.54% in test [4]; 32.6% in [5]; 2.88% in test [6]. The inhibition was 4.2% in test [7], 5% in test [8], 6.33% in [9] and 3.95% in test [10].

Regarding `CNC(=O)c1sc(-n2cnc3cc(OC)c(OC)cc32)cc1OCc1ccccc1C(F)(F)F`, the inhibition is -0.08% in test [1]; 1.4% in test [2]; 2.18% in test [3]; -0.95% in [4]; 0.23% in test [5]; 2.15% in [6]. For the same compound, the inhibition in [7] turned out to be 1.34%; in test [8], 2.13%; in test [9] it was 5.93%; in test [10], 1.12%.

Consider `CCCNc1cccc(-n2ncc3c(N/N=C/c4ccncc4)ncnc32)c1`, for which the inhibition turned out to be 9.87% in test [1]; 1.44% in test [2]; 20.6% in [3]; 0.57% in test [4]; 9.45% in [5]; 2.85% in test [6]. Besides, the inhibition in test [7] worked out at 14.2%; in test [8], 31.9%; in test [9], 71.8%; in test [10], 24%.

`CN(c1ccc(NC(=O)NCCN2CCOCC2)cc1)c1ccnc(Nc2ccc(CS(C)(=O)=O)cc2)n1`: the inhibition in [1] was 1.43%; in [2], 1.69%; in test [3] it was 3.45%; in test [4], -0.71%; in test [5] it was 2.44%; in test [6], 1.44%. Moreover, the inhibition was 3.05% in [7], 4.05% in test [8], 8.02% in test [9] and 4.49% in test [10].

As to `Cc1c2ccc(N(C)c3ccnc(Nc4cccc(S(N)(=O)=O)c4)n3)cc2nn1C`, the inhibition in test [1] was 1.11%; in test [2] it was -1.03%; in test [3], 1.54%; in test [4] it was -3.31%; in test [5], -2.73%; in test [6], 2.38%. The inhibition in test [7] was 2.71%; in test [8], -0.44%; in [9] it was 6.37%; in [10], -0.25%.

Consider `CC1(C)CC(n2cnc(-c3ccc(F)cc3)c2-c2ccnc(N)n2)CC(C)(C)N1`, for which the inhibition in test [1] amounted to 1.38%; in test [2], 1.54%; in test [3] it was 5.47%; in [4], 0.78%; in [5] it was 1.31%; in [6], 0.23%. The inhibition is -0.37% in test [7], 1.97% in [8], 5.81% in test [9] and 1.6% in test [10].

Take `Nc1nccc(-c2c(-c3ccc(F)cc3)ncn2C2CCNCC2)n1`: the inhibition in [1] was 1.14% and 2.38%; in test [2], 0.55% and 2.23%; in test [3], 3.87% and 4.35%; in test [4], 2.09% and 2.37%; in test [5], 5.26% and 3.56%; in [6], -3.5% and -0.2%. Also, the inhibition in test [7] was 1.66% and -0.95%; in test [8], 0.13% and 1.29%; in test [9] it was 2.91% and 3.54%; in test [10], -1.49% and 2.54%.

On to `CC1=C(C(=O)Nc2ccc3[nH]ncc3c2)C(c2ccc(F)cc2)N=C(c2ccc(C(F)(F)F)nc2)N1` (stereo not given), for which the inhibition in [1] came out at 2.08%; in test [2], 1.92%; in [3], 2.39%; in test [4], 1.23%; in test [5] it was 1.37%; in [6] it was 1.37%. Besides, the inhibition in test [7] turned out to be 1.27%; in test [8], 1.54%; in test [9], 4.37%; in test [10], 1.95%.

Consider `COc1ccccc1-c1cc(/C=C2\C(=O)Nc3ncc(Br)cc32)cc(Br)c1O`, for which the inhibition worked out at 9.88% in test [1]; 2.51% in test [2]; 11.2% in [3]; 0.86% in test [4]; 4.16% in test [5]; 3.68% in test [6]. The inhibition in test [7] worked out at 4.79%; in test [8], 4.73%; in test [9], 10%; in test [10] it was 5.17%.

Regarding `NS(=O)(=O)c1cccc(N/C=C2\C(=O)Nc3ccccc32)c1`, the inhibition is 3.43% in test [1]; 4.67% in test [2]; 7.61% in [3]; 1.69% in [4]; 4.25% in test [5]; 3.56% in test [6]. For the same compound, the inhibition in [7] stood at 9.5%; in [8], 4.32%; in [9], 20%; in [10], 3.36%.
